Data reported in the supplement of paper PMC8728848.
Only a selection was taken, and the strongest signals are over-represented in it overall.

Experiments:
Assay in all cases: glycan array binding signal (z-score within array); higher = stronger binding
Conditions in all cases: glycan notation: IUPAC condensed, linker removed
[1] = target: Fuc(a1-2)Gal(b1-3)GlcNAc(b1-2)Man(a1-3)[Fuc(a1-2)Gal(b1-3)GlcNAc(b1-2)Man(a1-6)]Man(b1-4)GlcNAc(b1-4)[Fuc(a1-6)]GlcNAc
Method in brief: (§1)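 The Consortium for Functional Glycomics database supplied 3228 glycan arrays, of which those lacking an available protein sequence were dropped. The binding signal, a within-array Z-score, was averaged across arrays of the same protein sequence and across linkers. Negative scores can be read as non-binding.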

[2] = target: Fuc(a1-2)Gal(b1-4)Fuc(a1-3)]GlcNAc(b1-2)Man(a1-3)[Fuc(a1-2)Gal(b1-4)[Fuc(a1-3)]GlcNAc(b1-2)Man(a1-6)]Man(b1-4)GlcNAc(b1-4)GlcNAc
Method in brief: as §1

Fuc(a1-2)Gal(b1-4)Glc6S = target: Fuc(a1-2)Gal(b1-4)Glc6S
Method in brief: as §1

Fuc(a1-2)Gal(b1-4)GlcNAc = target: Fuc(a1-2)Gal(b1-4)GlcNAc
Method in brief: as §1

[3] = target: Fuc(a1-2)Gal(b1-4)GlcNAc(b1-2)Man(a1-3)[Fuc(a1-2)Gal(b1-4)GlcNAc(b1-2)Man(a1-6)]Man(b1-4)GlcNAc(b1-4)[Fuc(a1-6)]GlcNAc
Method in brief: as §1

[4] = target: Fuc(a1-2)Gal(b1-4)GlcNAc(b1-6)GalNAc
Method in brief: as §1

[5] = target: Fuc(a1-2)Gal(b1-4)[Fuc(a1-3)]GlcNAc(b1-3)GalNAc
Method in brief: as §1

[6] = target: Fuc(a1-2)Gal3S(b1-4)GlcNAc
Method in brief: as §1

[7] = target: Fuc(a1-2)[Gal(a1-3)]Gal(b1-3)GlcNAc(b1-3)GalNAc
Method in brief: as §1

[8] = target: Fuc(a1-2)[Gal(a1-3)]Gal(b1-4)GlcNAc(b1-2)Man(a1-3)[Fuc(a1-2)[Gal(a1-3)]Gal(b1-4)GlcNAc(b1-2)Man(a1-6)]Man(b1-4)GlcNAc(b1-4)[Fuc(a1-6)]GlcNAc
Method in brief: as §1

[9] = target: Fuc(a1-2)[GalNAc(a1-3)]Gal(b1-3)GlcNAc(b1-2)Man(a1-3)[Fuc(a1-2)[GalNAc(a1-3)]Gal(b1-3)GlcNAc(b1-2)Man(a1-6)]Man(b1-4)GlcNAc(b1-4)[Fuc(a1-6)]GlcNAc
Method in brief: as §1

[10] = target: Fuc(a1-2)[GalNAc(a1-3)]Gal(b1-4)GlcNAc(b1-2)Man(a1-3)[Fuc(a1-2)[GalNAc(a1-3)]Gal(b1-4)GlcNAc(b1-2)Man(a1-6)]Man(b1-4)GlcNAc(b1-4)[Fuc(a1-6)]GlcNAc
Method in brief: as §1

[11] = target: Fuc(a1-2)[GalNAc(a1-3)]Gal(b1-4)GlcNAc(b1-3)Gal(b1-4)GlcNAc(b1-3)Gal(b1-4)GlcNAc
Method in brief: as §1

[12] = target: Fuc(a1-2)[GalNAc(a1-3)]Gal(b1-4)[Fuc(a1-3)]GlcNAc(b1-3)GalNAc
Method in brief: as §1

[13] = target: Fuc(a1-3)[Gal(b1-4)]GlcNAc(b1-2)Man(a1-3)[Fuc(a1-3)[Gal(b1-4)]GlcNAc(b1-2)Man(a1-6)]Man(b1-4)GlcNAc(b1-4)GlcNAc
Method in brief: as §1

[14] = target: Fuc(a1-3)[GalNAc(b1-4)]GlcNAc6S
Method in brief: as §1

Gal(a1-2)Gal = target: Gal(a1-2)Gal
Method in brief: as §1

[15] = target: Gal(a1-3)Gal(b1-4)[Fuc(a1-3)]GlcNAc
Method in brief: as §1

Gal(b1-3)Gal = target: Gal(b1-3)Gal
Method in brief: as §1

Gal(b1-3)GalNAc(b1-3)Gal = target: Gal(b1-3)GalNAc(b1-3)Gal
Method in brief: as §1

[16] = target: Gal(b1-3)GalNAc(b1-3)Gal(a1-4)Gal(b1-4)Glc
Method in brief: as §1

[17] = target: Gal(b1-3)GlcNAc(a1-3)Gal(b1-4)GlcNAc
Method in brief: as §1

[18] = target: Gal(b1-3)GlcNAc(b1-3)Gal(b1-4)GlcNAc(b1-2)[Gal(b1-3)GlcNAc(b1-3)Gal(b1-4)GlcNAc(b1-6)]Man(a1-6)[Gal(b1-3)GlcNAc(b1-3)Gal(b1-4)GlcNAc(b1-2)Man(a1-3)]Man(b1-4)GlcNAc(b1-4)[Fuc(a1-6)]GlcNAc
Method in brief: as §1

[19] = target: Gal(b1-3)[Fuc(a1-4)]GlcNAc(b1-6)GalNAc
Method in brief: as §1

[20] = target: Gal(b1-3)[Neu5Ac(a2-6)]GlcNAc(b1-4)Gal(b1-4)Glc
Method in brief: as §1

Gal(b1-4)Glc = target: Gal(b1-4)Glc
Method in brief: as §1

Gal(b1-4)GlcNAc = target: Gal(b1-4)GlcNAc
Method in brief: as §1

[21] = target: Gal(b1-4)GlcNAc(b1-2)Man(a1-3)[GlcNAc(b1-4)][Gal(b1-4)GlcNAc(b1-2)Man(a1-6)]Man(b1-4)GlcNAc(b1-4)GlcNAc
Method in brief: as §1

[22] = target: Gal(b1-4)GlcNAc(b1-3)Gal(b1-3)GalNAc
Method in brief: as §1

Gal3S(b1-4)Glc6S = target: Gal3S(b1-4)Glc6S
Method in brief: as §1

B1: Epa8 (Candida glabrata) (protein)
chain: MGSSHHHHHHSSGLVPRGSHMASSRALSDYPLGCSPLLGTKLTPGLSMELYEYPLDNHGIGPHCWDPAYLNPEYPRTGFESHKLIGTAQNVMSLNFEHRTQDCHVEFSNLPASFNFPDQITLTNFTMLLYGYFKPKESGRYRFHMEADDLLLMNLGAGNAFDCCAHEATRNNLGDYIAYDIWAGTRKDVEVFLEKEVFYPLRLFFNNRDGRAALDFSYYLNGATEPGTDIPELLFSLPDGESCPAYI
Q: Which results are given for B1?
A: glycan array binding signal (z-score) [1]: 0.141; glycan array binding signal (z-score) [2]: 4.2; glycan array binding signal (z-score) (Fuc(a1-2)Gal(b1-4)Glc6S): 0.004; glycan array binding signal (z-score) (Fuc(a1-2)Gal(b1-4)GlcNAc): -0.45; glycan array binding signal (z-score) [3]: -0.33; glycan array binding signal (z-score) [4]: 0.724; glycan array binding signal (z-score) [5]: 2.63; glycan array binding signal (z-score) [6]: -0.437; glycan array binding signal (z-score) [7]: 0.166; glycan array binding signal (z-score) [8]: 0.03; glycan array binding signal (z-score) [9]: 0.09; glycan array binding signal (z-score) [10]: 0.443; glycan array binding signal (z-score) [11]: 0.493; glycan array binding signal (z-score) [12]: 3.16; glycan array binding signal (z-score) [13]: -0.093; glycan array binding signal (z-score) [14]: -0.401; glycan array binding signal (z-score) (Gal(a1-2)Gal): -0.54; glycan array binding signal (z-score) [15]: -0.506; glycan array binding signal (z-score) (Gal(b1-3)Gal): 0.171; glycan array binding signal (z-score) (Gal(b1-3)GalNAc(b1-3)Gal): -0.026; glycan array binding signal (z-score) [16]: 0.394; glycan array binding signal (z-score) [17]: 1.57; glycan array binding signal (z-score) [18]: 2.13; glycan array binding signal (z-score) [19]: 2.52; glycan array binding signal (z-score) [20]: -0.392; glycan array binding signal (z-score) (Gal(b1-4)Glc): -1.15; glycan array binding signal (z-score) (Gal(b1-4)GlcNAc): -0.292; glycan array binding signal (z-score) [21]: -1.47; glycan array binding signal (z-score) [22]: -1.06; glycan array binding signal (z-score) (Gal3S(b1-4)Glc6S): 0.684
